High-throughput results: PubChem, Center for Chemical Genomics, University of Michigan
An excerpt weighted towards active compounds, which were near 0.86% of everything screened.
CDC25B CDK2 inh = human CDC25B-CDK2/CyclinA binding inhibition; HTRF CDC25B-CDK2/CyclinA binding, anti-His/anti-Flag; active compounds read high; z-score (concentration not given with the values); 94,000 tested, 0.72% active; AID 1259370; in the data active means z-score above about 3.2
HIV TAR-Tat = HIV-1 TAR-Tat binding disruption; HIV-1 TAR RNA, Tat peptide displacement FRET; active compounds read high; z-score (no concentration beside the values); 100,000 tested, 0.6% active; AID 1259389; active means z-score of 3 or more in at least 2 runs
* = called active by the depositor.

CC(C)=CCC/C(C)=C/CC/C(C)=C/CO was read as HIV TAR-Tat 0.89.
Screening CCCCOC(=O)c1ccc(NC(=S)NC(NC(=O)OCC)C(Cl)(Cl)Cl)cc1 (stereo not given) returned CDC25B CDK2 inh 0.54.
Cc1ccccc1N1CSC2=C(C#N)C(c3ccccc3)CC(=O)N2C1 (stereo not given) was read as CDC25B CDK2 inh 5.4* and HIV TAR-Tat -1.6.
`COc1cc(-c2oc3cc(O)cc(O)c3c(=O)c2OC[C@@H]2OC(O[C@@H]3O[C@@H](C)[C@H](O)[C@@H](O)[C@H]3O)[C@@H](O)[C@H](O)[C@@H]2O)ccc1O` (stereo not given in full) gave HIV TAR-Tat 5.
`CC(=O)c1ccc(N2CCN(C(=O)C3c4ccccc4C(=O)N4CCc5ccccc5C34)CC2)cc1` (stereo not given) gave CDC25B CDK2 inh -0.93.
Screening COC(=O)NC1c2ccccc2Oc2ccccc21 returned CDC25B CDK2 inh -0.47 and HIV TAR-Tat 0.32.
Screening COc1cc(OC)c(NS(=O)(=O)c2c(C)nc3sc(C)c(C)n3c2=O)cc1Cl returned HIV TAR-Tat 0.38.
COC(=O)c1[nH]c2sc3c(c2c1NC(C)=O)CCCC3 was read as CDC25B CDK2 inh 4.7 and HIV TAR-Tat -0.25.
Screening O=C(NCCCO)Nc1ccc2nc(-c3ccccc3)c(-c3ccccc3)nc2c1 returned CDC25B CDK2 inh -0.48.
For CC(=O)Nc1nc(C)c(-c2csc(NCc3ccccc3)n2)s1 the results were CDC25B CDK2 inh 6.8*.
Screening Nc1c(C(=O)NCc2ccco2)sc2nc(-c3ccncc3)ccc12 returned CDC25B CDK2 inh 12* and HIV TAR-Tat -3.5.
Screening O=C(Nc1cccc(O)c1)c1cccc(N2C(=O)c3cccc([N+](=O)[O-])c3C2=O)c1 returned CDC25B CDK2 inh 5.1*.
Screening Cc1ccc(NC(=O)Nc2cccnc2)cc1Cl returned CDC25B CDK2 inh 0.99.
Screening Cc1ccc(S(=O)(=O)c2ccc(C)c(S(=O)(=O)N3CCC(C)CC3)c2)cc1S(=O)(=O)N1CCC(C)CC1 returned CDC25B CDK2 inh -1.2.
For Cc1ccc(C(CNC(=O)c2cc(-c3ccc4c(c3)OCCO4)on2)N(C)C)o1 (stereo not given) the results were CDC25B CDK2 inh 0.06 and HIV TAR-Tat 0.37.
Cc1ccc(Cl)c2c1NC(=O)C2(O)CC(=O)c1ccc(F)cc1 (stereo not given) was read as CDC25B CDK2 inh -1.6 and HIV TAR-Tat 0.59.
`CCC(C)NS(=O)(=O)c1cc(-c2cnc(C)o2)ccc1C` (stereo not given) gave HIV TAR-Tat -0.14.
Screening Nc1ccc2nc(SCC(=O)c3ccc(Br)cc3)sc2c1 returned CDC25B CDK2 inh -4.4 and HIV TAR-Tat -1.4.
Cc1csc2nc(CSc3nnc(-c4ccc(Cl)cc4)o3)cc(=O)n12 was read as CDC25B CDK2 inh -2.1 and HIV TAR-Tat 2.
`O=C(O)c1cc(N(Cc2ccccc2O)Cc2cc(O)ccc2O)ccc1O` gave HIV TAR-Tat 34*.
COc1ccc(N2CSC3=C(C#N)C(c4ccc(Br)cc4)CC(=O)N3C2)cc1 (stereo not given) was read as CDC25B CDK2 inh 5.3* and HIV TAR-Tat -1.4.
Cc1cc(=O)c2c(O)c(O)ccc2o1 was read as CDC25B CDK2 inh -2.2.
For CCCn1c2ccccc2c2nnc(SC(CC)C(=O)Nc3cc(C)on3)nc21 (stereo not given) the results were CDC25B CDK2 inh 17* and HIV TAR-Tat -0.8.
For N#CC1=C2SCN(c3ccccc3)CN2C(=O)CC1c1ccc(Br)cc1 (stereo not given) the results were CDC25B CDK2 inh 4* and HIV TAR-Tat -4.1.
O=c1cc(CSc2nc3ccccc3[nH]2)nc2sc(-c3cccs3)nn12 was read as CDC25B CDK2 inh 0.61 and HIV TAR-Tat 0.82.
Screening Cc1csc2nc(COC(=O)COc3ccccc3Cl)cc(=O)n12 returned HIV TAR-Tat -0.38.
For CC(C)(C)c1ccc(C2/C(=C(\O)c3ccc(F)cc3)C(=O)C(=O)N2c2nncs2)cc1 (stereo not given) the results were CDC25B CDK2 inh -1.4.
Screening Cc1ccc(C)c(NCc2ccc3c(c2)OCO3)c1 returned CDC25B CDK2 inh -1.1 and HIV TAR-Tat 0.88.
CCOC(=O)Cn1cnc2nn(-c3ccccc3)cc2c1=O was read as CDC25B CDK2 inh 3.6 and HIV TAR-Tat 5.1*.
Screening COc1ccc(C(=O)c2c(N)c(-c3nc(-c4ccccc4)cs3)c3ccccn23)cc1 returned CDC25B CDK2 inh -0.57 and HIV TAR-Tat 3.6.
For Cc1ccc(-n2nc3ccc(N)cc3n2)cc1Cl the results were CDC25B CDK2 inh -1.5 and HIV TAR-Tat 0.29.
For O=S(=O)(c1ccccc1F)N1CCN(c2nc3ccccc3n3cccc23)CC1 the results were CDC25B CDK2 inh 1.8 and HIV TAR-Tat -0.12.
For CCC(=O)N1CCc2cc(Br)cc(S(=O)(=O)NCC3CCCN3CC)c21 (stereo not given) the results were CDC25B CDK2 inh 4.5*.
